Assay results taken from PubChem BioAssay.

What follows are compounds tested against NADPH oxidase 5 (Homo sapiens) (UniProt Q96PH1) (assay: NOX5-dependent H2O2 signal modulators, primary screen, NOX inhibitor project, cell-based, HEK293-NOX5, Amplex Red fluorescence (AID 1161)). Details: HEK293-NOX5, ionomycin, 45 min, higher = more signal.
Chain of NADPH oxidase 5 (Homo sapiens) (Q96PH1 whole entry, looked up): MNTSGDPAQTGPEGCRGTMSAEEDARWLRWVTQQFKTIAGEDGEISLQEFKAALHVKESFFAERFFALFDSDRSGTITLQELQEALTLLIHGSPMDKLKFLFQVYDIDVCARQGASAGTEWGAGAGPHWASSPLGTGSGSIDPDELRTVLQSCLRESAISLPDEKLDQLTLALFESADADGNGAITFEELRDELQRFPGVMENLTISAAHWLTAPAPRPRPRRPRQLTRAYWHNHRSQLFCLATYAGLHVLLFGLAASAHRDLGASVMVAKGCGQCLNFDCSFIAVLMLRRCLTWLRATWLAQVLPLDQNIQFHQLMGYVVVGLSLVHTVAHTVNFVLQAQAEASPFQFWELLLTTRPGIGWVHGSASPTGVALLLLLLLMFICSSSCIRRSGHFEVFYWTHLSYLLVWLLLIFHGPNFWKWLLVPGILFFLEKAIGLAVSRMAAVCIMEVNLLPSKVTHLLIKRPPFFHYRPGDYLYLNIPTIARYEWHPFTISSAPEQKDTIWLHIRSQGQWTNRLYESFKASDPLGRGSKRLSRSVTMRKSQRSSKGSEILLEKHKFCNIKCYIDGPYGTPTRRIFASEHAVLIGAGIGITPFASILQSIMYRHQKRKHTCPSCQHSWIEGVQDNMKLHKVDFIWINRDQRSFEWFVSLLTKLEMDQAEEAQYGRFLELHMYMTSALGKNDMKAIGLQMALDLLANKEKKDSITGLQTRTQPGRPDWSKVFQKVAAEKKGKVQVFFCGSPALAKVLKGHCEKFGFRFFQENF

Compared with C#CCCCON=C1C[C@@H](O)[C@@H](O)[C@@H]2[C@@H]3C(=O)N(Cc4ccccc4)C(=O)[C@@H]3CC[C@@H]12, CC(C)=CCCC(C)=CCON=C1C[C@@H](O)[C@@H](O)[C@@H]2[C@@H]3C(=O)N(Cc4ccccc4)C(=O)[C@@H]3CC[C@@H]12 is lower in z-score: 0.551 for the first, -0.0355 for the second.

Going from CCCNC(=O)OC[C@H]1O[C@H](CCON=C(C)CCC(=O)OC[C@H]2O[C@H](c3ccccc3)C=C[C@@H]2Oc2ccc(OC)cc2)C=C[C@@H]1Oc1ccc(OC)cc1 to C=CC[C@@H]1C=C[C@H](ON=C(C)CCC(=O)OC[C@H]2O[C@H](c3ccccc3)C=C[C@@H]2Oc2ccc(OC)cc2)[C@@H](CO)O1, the z-score falls from -0.295 to -2.79.

First: CO[C@H]1COC(=O)[C@@H](C)COC(=O)[C@H](C)NC(=O)CC=C[C@H]1C
Second: CO[C@@H]1COC(=O)[C@H](CCSC)NC(=O)CC=C[C@@H](C)COC(=O)[C@H](C)NC(=O)CC=C[C@H]1C
The z-score of the first is higher: 0.895 for the first, 0.0788 for the second.

First: C[C@@H](c1ccccc1)N1C(=O)[C@H]2[C@H]3[C@H](O)[C@H](O)CC(=O)[C@H]3CC[C@H]2C1=O
Second: C[C@@H](c1ccccc1)N1C(=O)[C@H]2[C@H]3[C@H](O)[C@H](O)CC(=NO[C@@H]4O[C@H](CO)[C@@H](O)[C@H](O)[C@H]4O)[C@@H]3CC[C@H]2C1=O
The z-score of the first is higher: 0.811 for the first, 0.0309 for the second.

Going from CO[C@H]1COC(=O)CC=C[C@@H](C)[C@H](NS(=O)(=O)c2ccc(C)cc2)COC(=O)CCC[C@@H]1C to CO[C@@H]1COC(=O)[C@H](CCSC)NC(=O)CC=C[C@@H](C)COC(=O)CCC[C@H]1C, the z-score falls from 0.428 to -0.918.

Compared with CCC(=O)[C@@]1(O)C(=O)N2C(=C3C(=O)OCC[C@@H]31)N(Cc1ccccc1)C(C)=C(C(=O)OC)[C@H]2c1ccccc1, O=c1n(-c2ccccc2)c(=O)n2n1CC[C@@H]1C(=NOCc3ccccc3)[C@H]3O[C@H]3[C@@H](O)[C@@H]12 is lower in z-score: 0.245 for the first, 0.183 for the second.

Going from CCOC(=O)[C@H](CC(C)C)NC(=O)CCC1CC(OC(=O)NCCc2ccc(F)cc2)CC2(CCCC(COC(=O)NCCOc3ccccc3)O2)O1 (stereo partly specified) to CCOC(=O)[C@H](Cc1ccccc1)NC(=O)CCC1CC(OC(=O)NCCc2ccc(F)cc2)CC2(CCCC(COC(=O)NCCc3ccccc3OC)O2)O1 (stereo partly specified), the z-score falls from 1.33 to 0.294.

First: CCCNC(=O)OC[C@H]1O[C@H](CCON=C(C)CCN2CCCc3nc(C)c(C)cc32)C=C[C@@H]1Oc1ccc(OC)cc1
Second: CCCNC(=O)OC[C@H]1O[C@H](CCON=Cc2ccc(C(=O)N3[C@H](c4ccc(C)cc4)[C@@H](C)CC[C@H]3C(=O)OC)cc2)C=C[C@@H]1Oc1ccc(OC)cc1
The z-score of the first is lower: -1.14 for the first, 0.393 for the second.

First: O=C1CCCC=C1C(O)CCOC(c1ccccc1)(c1ccccc1)c1ccccc1 (stereo unspecified)
Second: C[C@@H]1CC[C@H]2C(=O)O[C@@H](Cc3ccccc3)CN2[C@H]1c1ccc(Br)cc1
The z-score of the first is lower: -0.832 for the first, -0.621 for the second.

First: Cc1cc2c(nc1C)CCCCN2CC(C)ON=C1[C@H]2CCn3c(=O)n(-c4ccccc4)c(=O)n3[C@H]2[C@H](O)[C@@H]2O[C@H]12 (stereo partly specified)
Second: C#CCCCON=C1[C@H]2CCn3c(=O)n(-c4ccccc4)c(=O)n3[C@H]2[C@H](O)[C@@H]2O[C@H]12
The z-score of the first is lower: 0.168 for the first, 0.607 for the second.

First: C#CCCCON=C1C[C@@H](O)[C@@H](O)[C@@H]2[C@@H]3C(=O)N(c4ccc(F)cc4F)C(=O)[C@@H]3CC[C@@H]12
Second: CC(C)=CCCC(C)=CCON=C1C[C@@H](O)[C@@H](O)[C@@H]2[C@@H]3C(=O)N(c4ccc(F)cc4F)C(=O)[C@@H]3CC[C@@H]12
The z-score of the first is lower: 0.0107 for the first, 0.0854 for the second.

First: CCOC(=O)NN=C1C[C@@H](O)[C@@H](O)[C@@H]2[C@@H]3C(=O)N(c4cccc(Oc5ccccc5)c4)C(=O)[C@@H]3CC[C@@H]12
Second: CC(C)CON=C1C[C@@H](O)[C@@H](O)[C@@H]2[C@@H]3C(=O)N(C[C@@H]4CCCO4)C(=O)[C@@H]3CC[C@@H]12
The z-score of the first is lower: -2.88 for the first, -0.0365 for the second.

First: Cc1ccc(S(=O)(=O)OC[C@H]2CN3[C@H](c4ccc(Br)cc4)[C@@H](C)CC[C@H]3C(=O)O2)cc1
Second: COC(=O)[C@@H]1CC[C@H](C)[C@@H](c2ccc(C)cc2)N1C(=O)c1ccc(C=NO[C@@H]2O[C@H](COC(C)=O)[C@@H](OC(C)=O)[C@H](OC(C)=O)[C@H]2OC(C)=O)cc1
The z-score of the first is higher: -0.632 for the first, -2.1 for the second.

First: CC(C)=NOC[C@@H](C)[C@H](OCc1ccccc1)C(C)C
Second: C=CC[C@@H]1C=C[C@H](ON=C[C@@H](C)[C@H](OCc2ccccc2)C(C)C)[C@@H](CO)O1
The z-score of the first is higher: -1 for the first, -1.48 for the second.

First: CO[C@H](C1CCCCC1)[C@H](C)C=CCC(=O)OCCCc1ccccc1
Second: COC(=O)CC=C[C@@H](C)[C@@H](C=NOCC[C@@H]1C=C[C@H](OC(C)=O)[C@@H](COC(C)=O)O1)OC
The z-score of the first is lower: -2.56 for the first, 0.855 for the second.

First: CCOC(=O)[C@H](CC(C)C)NC(=O)CCC1CC(OC(=O)NCc2ccc3c(c2)OCO3)CC2(CCCC(COC(=O)NCc3cccc(C(F)(F)F)c3)O2)O1 (stereo partly specified)
Second: CCOC(=O)[C@H](CC(C)C)NC(=O)CCC1CC(OC(=O)NCc2cccc3ccccc23)CC2(CCCC(COC(=O)NCCCN3CCCC3=O)O2)O1 (stereo partly specified)
The z-score of the first is higher: 1.2 for the first, -0.877 for the second.

Compared with CC(C)=CCCC(C)=CCON=C1C[C@@H](O)[C@@H](O)[C@@H]2[C@@H]3C(=O)N(C(C)(C)C)C(=O)[C@@H]3CC[C@@H]12, CC[C@@H](c1ccccc1)n1c(=O)n2n(c1=O)[C@H]1[C@H](O)[C@@H]3O[C@@H]3C(=NOC[C@@H](O)COCc3ccco3)[C@H]1CC2 is higher in z-score: -0.411 for the first, 1.36 for the second.

Compared with CCCCC#C[C@@H]1C=C[C@H](Oc2ccc(C(=O)OC)cc2)[C@@H](COC(=O)OCC)O1, CC(CCN1CCCCc2nc(C)c(C)cc21)=NO[C@H](C)c1cn([C@H](CO)Cc2ccccc2)nn1 is lower in z-score: 1.03 for the first, 0.477 for the second.
